Screening results from PubChem.
A selection: hits, their analogues and other compounds. The true share with any hit is near 12%.
PLK1 PBD block = inhibitors of human PLK1 polo-box domain binding. AID 720504. Plk1 PBD binding of FITC phosphopeptide, fluorescence polarization. P53350. Potency, µM, most hits filed as inhibitors. 360,000 compounds, 2.8% hits; also: series mostly up to about 57 µM; nearly all actives have a fitted effect of over 65% in size
G9a inh = G9a (human) methyltransferase inhibition; G9a H3K9 monomethylation, AlphaScreen, 2 h; Potency, µM (doses to about 102 µM), actives largely listed as inhibitors; 350,000 compounds, 8.8% hits; AID 504332; also: nearly all actives have a fitted effect of over 75% in size
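AlphaScreen detection with an anti-monomethyl H3K9 antibody quantified product after a 2 h room-temperature reaction containing 500 nM biotinylated H3K9 peptide, 20 µM SAM and 20 nM enzyme, which had been preincubated 15 min with compound.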
JMJD2A Tudor = blocks the human JMJD2A Tudor domain; O75164; AlphaScreen JMJD2A-Tudor / H3K4me3 peptide binding; Potency, µM (top dose mostly 114 µM), actives largely listed as inhibitors; 390,000 compounds, 4.4% hits; also: nearly all actives have a fitted effect of over 50% in size
BAZ2B inh = inhibitors of human BAZ2B bromodomain | AlphaScreen BAZ2B-H3K14Ac peptide displacement | Potency, µM (series often up to 114 µM), most hits filed as inhibitors | 360,000 compounds, 4.4% hits; also: nearly all actives have a fitted effect of over 60% in size
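Inhibition is scored as reduced AlphaScreen emission. The BAZ2B/b-H3(5-23)K14Ac complex (50 nM each) in PBS pH 7.4, 0.01% Tween-20 meets compound (up to 110 uM) for 30 min at RT before bead addition.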
HP1b chromo inh = blocks HP1-beta chromodomain binding to methylated histone tails; P83916; AlphaScreen HP1-beta / biotin-H3K9me3 peptide binding; Potency, µM (doses to about 114 µM), actives largely listed as inhibitors; 390,000 compounds, 0.56% hits; also: nearly all actives have a fitted effect of over 70% in size
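HP1-beta protein (50 nM final) preincubated 30 min at room temperature with biotinylated H3(1-18)K9me3 peptide (50 nM) in PBS pH 7.4, 0.01% Tween-20, then compound added for 30 min. AlphaScreen streptavidin donor/nickel chelate acceptor beads (10 ug/mL final), 30 min dark, luminescence read.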
Sfp PPTase inh = blocks B. subtilis Sfp PPTase activity; AID 1490; Q9F4F7; Potency, µM, actives largely listed as inhibitors; 310,000 compounds, 3.5% hits; Biochemical Sfp PPTase activity, qHTS;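 also: the enzyme is Sfp with the accession as filed and its product quenches rhodamine fluorescence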
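After 15 min at room temperature with compound, 15 nM Sfp received 5 uM rhodamine-CoA plus 12.5 uM BHQ-2-ybbR (50 mM Hepes pH 7.6, 10 mM MgCl2). Rate came from the fluorescence difference over 30 min, ex 525/em 598 nm.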
Numbers stand for hits; - = inactive; ? = inconclusive; . = no result shown; [ ] = remark or other dose. Calls follow the shape of the dose curve; as a rule, active = well fitted curve in the direction sought with a large enough effect; inconclusive = small, poorly fitted or top-dose-only effect, or another doubt; inactive = no such curve, though single readings can be large; an effect the other way counts as inactive or inconclusive.

SMILES	PLK1 PBD block	G9a inh	JMJD2A Tudor	BAZ2B inh	HP1b chromo inh	Sfp PPTase inh
O=C(N/N=C/c1cc2c(cc1Br)OCO2)c1ccccn1	-	-	-	-	-	-
CC(C(=O)Nc1ccc(Br)cc1)N(C)CC(=O)NCc1ccco1 (centres undefined)	-	8.91µM	-	-	-	.
O=c1[nH]cnc2ncc(-c3ccc(O)cc3)nc12	-	.	79.4µM	.	-	.
O=C(O)CCN1C(=O)S/C(=C\c2cccnc2)C1=O	-	71µM	-	?	-	-
O=C(NCCc1ccc(Cl)cc1Cl)C1=CC=CN2CCS(=O)(=O)N=C12	-	-[12.7 µM]	-	-	-	.
Cc1ccc(N2C(=O)N(Cc3cccc(Cl)c3)c3ccccc3S2(=O)=O)cc1	.	-	-	-	-	.
CC1CCCN(S(=O)(=O)c2ccc(NC(=O)CNC3CCCC3)cc2)C1 (centres undefined)	-	40µM	-	-	-	-
COc1cc(C(=O)c2nccc3cc(OC)c(OC)cc23)c([N+](=O)[O-])cc1OC	-	45µM	?	?	-	-
CC(=O)OCC(=O)C1(O)CCC2C3CCC4=CC(=O)C=CC4(C)C3C(O)CC21C (centres undefined)	-	-	-	-	-	-
Cc1ccc(C(=O)C2=C(O)C(=O)N(Cc3cccnc3)C2c2cccc([N+](=O)[O-])c2)o1 (centres undefined)	-	.	?	?	-	-
CCCCCCCCOC(=O)C[N+](C)(C)C/C=C(/C)Cl	-	-	-	-	-	-
O=C(COC(=O)c1ccc(F)c(S(=O)(=O)N2CCOCC2)c1)Nc1ccc(Cl)cn1	-	.	.	.	.	.
COc1cc(/C=N/N2CCN(C3c4ccccc4-c4ccccc43)CC2)ccc1O	-	?	56µM	35µM	-	-
CS(=O)(=O)c1cccc(S(=O)(=O)N2CCCCCC2)c1	-	-	-	-	-	-
O=S(=O)(Nc1ncccn1)c1ccc(NC(=S)Nc2cccc(Cl)c2)cc1	.	-	.	-	.	56µM
O=C1N=C(N2CCN(c3ccccc3)CC2)S/C1=C\c1ccco1	-	40µM	?	50µM	-	-
NC(N)=Nc1ccc(C=C2C=Cc3ccccc32)cc1	-	.	?	.	-	.
CC(C)(Oc1ccc(Cl)cc1)C(=O)NCc1ccc(S(N)(=O)=O)cc1	-	45µM	-	?	-	-
Cc1cc(NC(=O)NN2CCOCC2)nn1-c1c(Cl)cccc1Cl	-	-	-	-	-	-
CC(=O)N1C(=O)C2(C(C#N)=C(N)Oc3n[nH]c(-c4ccccn4)c32)c2ccccc21 (centres undefined)	23.8µM	-[2.33 µM]	-[11.4 µM]	-	-	-
CC1(C)O[C@H]2[C@@H](O1)[C@@H](C(=O)Nc1cc(F)ccc1F)O[C@@H]1OC(C)(C)O[C@@H]12	.	-	-	-	-	.
O=C1CC(c2ccccc2)n2nc(NC(=O)c3ccccc3)nc2N1 (centres undefined)	-	-	-	-	-	-
c1ccc2oc(-c3csc(NCC4CCCO4)n3)cc2c1 (centres undefined)	-	40µM	?	?	?	-
CCCCC(=O)Nc1ccc(C(=O)NNC(=O)CCCOc2ccc(Cl)cc2Cl)cc1	-	50.1µM	-	-	-	-
CC1(C)C(=O)Nc2ccccc2N1C(=O)CSc1nnc2c(Cl)cc(Cl)cn12	-	-	-	-	-	-
SMILES	PLK1 PBD block	G9a inh	JMJD2A Tudor	BAZ2B inh	HP1b chromo inh	Sfp PPTase inh
COc1ccccc1NC(=O)Nc1nc(CC(=O)Nc2cccc(F)c2)cs1	-	40µM	-	-	-	.
CN(C)c1ccc(NC2=C(Cl)C(=O)c3ccccc3C2=O)cc1	-	2.24µM	6.31µM	2.51µM	5.01µM	?
N=C(N)SCc1cn(-c2ccccc2)nc1-c1ccc(Br)cc1	-	50.1µM	-	-	-	50.1µM
Cc1ccc(/C=C2\SC(=S)N(CCC(=O)NNC(=O)c3ccncc3)C2=O)cc1	-	.	-	-	-	-
COc1ccc(OCC(=O)N/N=C/c2ccc(OC)c(OC)c2C(=O)O)cc1	-	-	-	-	-	-
Cc1c(/C(O)=C2/C(=O)C(=O)N(Cc3cccnc3)C2c2ccccn2)cnn1-c1ccccc1 (centres undefined)	-	32µM	?	50µM	-	-
CCN1CCCC(OC(=O)c2cc(-c3ccc(C)cc3)nc3ccccc23)C1 (centres undefined)	-	?	17.8µM	.	-	-
O=C(NC(c1ccc(Cl)cc1)c1c(O)ccc2ccccc12)c1ccccc1 (centres undefined)	-	-	-	-	-	-
Cc1csc(=Nc2c(C)n(C)n(-c3ccccc3)c2=O)n1Cc1ccccc1	-	-	-	-	-	-
CCOC(=O)c1ccc(NC(=O)c2cc3cc(C)ccc3n2C)cc1	.	-	-	-	-	.
Cc1cc(C)cc(NC(=O)Cn2nnc(-c3nc(-c4ccncc4)no3)c2N)c1	.	-	56.2µM	?	-	.
Cc1cc(C)n2nc(SCC(=O)N/N=C/c3ccccn3)nc2n1	-	8.9µM	8.9µM	-	-	56µM
Cc1nn(-c2ccc(N3CCCC3)nn2)c(C)c1CCC(=O)NCc1ccccc1F	.	-	-	-	-	.
